Screening results (PubChem BioAssay)
Compounds with a hit are over-represented: about 3% of the library has one in this group of screens.
SENP8 block-1: blocks the human protease SENP8 | Q96LD8 | purified SENP8, Z-RLRGG-aminoluciferin cleavage, luminescence | inhibition, % at 10 µM | hit rate 1.2% among 330,000; in the data active means inhibition above about 50%
Target sequence (Q96LD8 whole entry, looked up): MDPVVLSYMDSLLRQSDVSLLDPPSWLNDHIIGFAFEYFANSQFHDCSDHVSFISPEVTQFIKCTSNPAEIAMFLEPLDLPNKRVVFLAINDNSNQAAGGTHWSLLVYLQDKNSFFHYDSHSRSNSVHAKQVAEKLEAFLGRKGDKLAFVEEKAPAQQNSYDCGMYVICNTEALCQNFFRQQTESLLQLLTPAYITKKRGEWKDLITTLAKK
SENP7 inh: inhibitors of human SENP7 protease. Q9BQF6. recombinant SENP7, Z-RLRGG-aminoluciferin luminescence, 40 min. inhibition, % at 5 µM. hit rate 1.5% among 330,000;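 active means inhibition above about 50% at the single test dose, limit read from the data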;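 further: plate controls were DMSO with enzyme for no effect and no enzyme buffer wells for full effect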
Target sequence (Q9BQF6 706-1050 limits assumed): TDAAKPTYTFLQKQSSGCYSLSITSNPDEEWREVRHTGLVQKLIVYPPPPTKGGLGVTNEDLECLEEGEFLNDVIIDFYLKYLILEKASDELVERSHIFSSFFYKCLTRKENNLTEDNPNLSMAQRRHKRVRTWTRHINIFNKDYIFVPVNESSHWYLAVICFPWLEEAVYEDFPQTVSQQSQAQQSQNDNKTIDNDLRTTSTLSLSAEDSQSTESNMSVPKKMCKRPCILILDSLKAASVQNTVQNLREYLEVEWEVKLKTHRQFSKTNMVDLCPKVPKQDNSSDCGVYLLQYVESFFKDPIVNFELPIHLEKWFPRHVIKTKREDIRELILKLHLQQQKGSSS
PPC-1+TRAIL kill: PPC-1 cancer cell killing with TRAIL present. PPC-1 cells + TRAIL, ATPLite viability luminescence. cell killing (% activity), % at 4 µM or 5 µM. AID 1443. hit rate 0.41% among 220,000;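 active means cell killing above 50% in the first pass at 4 µM, then a duplicate retest at 5 µM averaging 50% or more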;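 further: plate controls were cells with TRAIL plus DMSO for no effect and medium-only wells lacking cells for full effect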
SENP8 block-2: inhibitors of human SENP8 protease | inhibition, % at 20 µM | hit rate 0.64% among 360,000 | recombinant SENP8, Nedd8 substrate fluorescence; in the data active means inhibition mostly above about 40%, no sharp cut-off; inactive means mostly below about 27%
TRAIL sens C8: caspase-8 TRAIL sensitization | NB7+C8 cells + TRAIL, ATPlite viability luminescence | inhibition (viability loss, TRAIL sensitization), % at 10 µM | hit rate 1% among 360,000;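 active means compounds causing at least 50% loss of cell viability in the single-dose screen, relative to plate controls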
SENP6 block: inhibitors of human SENP6 protease. Q9GZR1. Recombinant SENP6 catalytic domain, aminoluciferin luminescence. inhibition, % at 10 µM. hit rate 1.8% among 330,000;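 active means inhibition above about 50% at the single tested dose, limit read from the data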;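 further: plate controls were DMSO wells with enzyme for no effect and DMSO wells lacking enzyme for full effect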
SENP8 confirm: human SENP8 inhibition, confirmed; shares compounds with SENP7 inh; Recombinant SENP8, Z-RLRGG-aminoluciferin luminescence, 60 min; inhibition, % at 12.5 µM; hit rate 40% among 6,200;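 active means mean inhibition across replicates above about 50%, limit read from the data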
SENP6 confirm: confirmation of human SENP6 protease inhibitors. shares compounds with SENP7 inh. recombinant SENP6, Z-RLRGG-aminoluciferin luminescence. inhibition, % at 12.5 µM. hit rate 58% among 6,200
SENP7 confirm: confirmation of human SENP7 protease inhibitors; recombinant SENP7, Z-RLRGG-aminoluciferin luminescence, 40 min; inhibition, % at 12.5 µM; shares compounds with SENP7 inh; hit rate 69% among 6,200
Casp3 select: selectivity test for SENP inhibitors: human caspase-3 inhibition. hit rate 60% among 6,200. AID 488918. inhibition, % at 12.5 µM. shares compounds with SENP7 inh. purified caspase-3, Z-DEVD-aminoluciferin luminescence, 60 min;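 active means mean inhibition above about 50%, limit read from the data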;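 further: plate controls were enzyme with DMSO for no effect and wells without caspase-3 for full effect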
Luc interf: counter-screen for SENP inhibitors: luminescence interference; inhibition, % at 12.5 µM; AID 488919; hit rate 39% among 6,200; Pre-incubated SENP8/Z-RLRGG-aminoluciferin, luciferase luminescence interference; shares compounds with SENP7 inh;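 active means mean inhibition above about 50% when retested at one dose, limit read from the data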;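 further: plate controls were DMSO wells with completed reaction for no effect and substrate without enzyme for full effect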
* = called active by the depositor; i = inactive; nt = no result shown.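 How the source made its calls, unless noted: active means mean inhibition above about 50% in the one-dose retest (limit read from the data); inactive means the rest.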

SMILES	SENP8 block-1	SENP7 inh	PPC-1+TRAIL kill	SENP8 block-2	TRAIL sens C8	SENP6 block	SENP8 confirm	SENP6 confirm	SENP7 confirm	Casp3 select	Luc interf
COc1c(/C=C2\SC(=Nc3ccccc3Cl)NC2=O)cccc1[N+](=O)[O-]	-43.9	9.4	nt	14.2	7.2	-36.1	nt	nt	nt	nt	nt
Cc1noc(C)c1C(=O)Nc1nc2ccc(F)cc2s1	98.6*	100.4*	nt	-70.8	7.3	0.2	97.0*	99.7*	103.1*	98.6*	47.5
CCc1ccc(/C=C2\SC(=S)N(CCCC(=O)Nc3ccc(C(=O)O)cc3)C2=O)cc1	94.2*	82.9*	nt	19.2	11.1	91.8*	92.7*	97.0*	98.0*	77.2*	54.8*
COc1ccccc1N1CCN(/N=C/c2ccc(Cl)c([N+](=O)[O-])c2)CC1	-27.3	3.0	nt	19.4	-8.0	6.9	nt	nt	nt	nt	nt
O=C(Cc1ccc(Cl)cc1)NCC(=O)N1CCC2(CC1)NCCc1[nH]cnc12	nt	nt	nt	10.9	-19.2	nt	nt	nt	nt	nt	nt
COc1cccc(C(=O)Nc2ccc3c(c2)C(=O)NC3=O)c1	51.3*	55.5*	nt	-355.2	-5.0	58.0*	-26.6	34.3	29.0	31.4	-3.5
Cc1cc(C(=O)COC(=O)Cc2ccc(Br)cc2)c(C)n1C	-13.1	-9.9	nt	5.6	7.9	-7.9	nt	nt	nt	nt	nt
CNC(=O)C[C@H]1C(=O)N(c2ccc(OC)cc2)C[C@@H]1CSC	nt	nt	nt	29.0	-7.3	nt	nt	nt	nt	nt	nt
O=C(OCc1nnn(Cc2ccccc2)c1-c1c(COC(=O)c2ccccc2)nnn1Cc1ccccc1)c1ccccc1	-0.5	-3.9	9.3	4.2	-4.5	3.7	nt	nt	nt	nt	nt
Cc1ccc(C(=O)N2CCc3ccccc32)o1	87.6*	91.1*	22.1	6.9	31.3	90.7*	90.7*	90.8*	98.4*	94.7*	89.3*
CCOC(=O)/C=C1/SCC(=O)N1CC(=O)Nc1ccc2c(c1)CCC2	nt	nt	nt	12.1	6.5	nt	nt	nt	nt	nt	nt
CCc1nc2ccc(C(=O)NCCOc3ccc(OC)cc3)cn2c1N(C=O)Cc1ccc(OC)cc1	nt	nt	nt	-85.2	2.3	nt	nt	nt	nt	nt	nt
Cc1ccccc1C(=O)NNC(=O)c1ccc(F)cc1	2.5	7.9	1.8	20.8	-7.8	5.3	nt	nt	nt	nt	nt
Fc1cccc2sc(N3CCOCC3)nc12	-8.6	4.5	-2.9	2.6	8.8	-23.4	nt	nt	nt	nt	nt
Cc1ccccc1C(=O)O/N=C(\N)c1ccc([N+](=O)[O-])cc1	1.4	-7.0	nt	12.3	-14.8	1.6	nt	nt	nt	nt	nt
Cn1c(=N)n(CC(=O)c2ccc(F)cc2)c2ccccc21	46.4	19.7	nt	21.7	80.3*	61.7*	34.3	25.4	25.2	38.4	61.8*
Cc1cccc(OCC(=O)NCCNC(=O)c2ccco2)c1	7.8	-7.8	nt	9.5	6.6	20.6	nt	nt	nt	nt	nt
Oc1ccc(-c2cn3cc(C(F)(F)F)ccc3n2)cc1	26.2	23.3	84.6*	-326.2	89.5*	54.8*	57.5*	52.3*	82.9*	60.4*	65.1*
CN(C)c1ccc(-c2cc3ccccc3c(=O)o2)cc1	84.4*	65.9*	nt	-498.4	57.4*	76.8*	20.1	20.9	27.3	35.7	15.4
Cc1cccc(NC(=S)Nc2cccc3ccccc23)c1	89.0*	46.4	nt	-401.4	6.9	91.2*	-5.6	-3.0	-7.7	6.0	6.8
COc1ccc(NC(=O)c2ccc(N3CCCC3=O)cc2)cc1Cl	-8.4	54.1*	nt	4.8	9.7	23.6	-6.5	-1.1	3.5	6.5	-0.5
CCS(=O)c1ccccc1C(=O)OCC(=O)N1CCC(c2ccccc2)=N1 (centres undefined)	1.1	-7.2	nt	-6.2	22.0	8.5	nt	nt	nt	nt	nt
O=c1[nH]c(Nc2ccccc2)cc2cc(Br)ccc12	96.5*	93.7*	nt	-173.5	0.5	96.0*	95.9*	98.0*	96.1*	95.2*	17.6
Cc1nnc(NC(=O)CCNC(=O)c2ccccc2Cl)s1	-0.9	5.9	-7.5	8.0	-4.5	-9.6	nt	nt	nt	nt	nt
Cc1ccc(C)c(S(=O)(=O)c2c(C)cc(C)[nH]c2=O)c1	1.1	1.0	nt	-48.7	-2.9	9.2	nt	nt	nt	nt	nt
SMILES	SENP8 block-1	SENP7 inh	PPC-1+TRAIL kill	SENP8 block-2	TRAIL sens C8	SENP6 block	SENP8 confirm	SENP6 confirm	SENP7 confirm	Casp3 select	Luc interf
CC(C)c1ccc(NC(=O)Nc2nc(C(N)c3ccccc3)cs2)cc1 (centres undefined)	nt	nt	nt	2.9	26.6	nt	nt	nt	nt	nt	nt
Cc1oc(/N=C/c2ccccc2O)c(C#N)c1C	-10.3	-3.8	28.2	-7.5	1.1	5.7	nt	nt	nt	nt	nt
NC(=O)CSc1nnc2sc3ccccc3n12	4.9	7.7	-1.2	17.9	1.1	12.3	nt	nt	nt	nt	nt
O=[N+]([O-])c1ccc(-c2nc(=S)c3c(o2)CCCC3)cc1	-7.6	-0.3	20.0	7.7	-4.8	-0.2	nt	nt	nt	nt	nt
COCCNC(=S)N(C)[C@H]1C[C@H]2c3cc(N4CCN(C)CC4)ccc3CCN2C(=O)[C@H]1[C@H](C)O	nt	nt	nt	-6.0	2.2	nt	nt	nt	nt	nt	nt
N#Cc1ccccc1S(=O)(=O)N1CCN(C(=O)c2cc3c(s2)CCC3)CC1	-1.5	-4.8	nt	-23.6	7.1	-42.0	nt	nt	nt	nt	nt
O=C(CSCc1ccco1)N1CCc2ccccc21	33.8	32.9	nt	13.7	6.1	56.5*	47.2	45.4	79.0*	67.5*	58.5*
O=C1C(c2ccccc2)=[N+]([O-])c2ccccc21	22.7	45.5	nt	i	16.8	64.2*	55.0*	68.9*	74.9*	61.4*	27.4
Cc1cc(C(=O)Nc2nc3c(s2)CCCC3)no1	18.6	56.3*	26.0	9.8	6.7	62.9*	45.5	41.8	79.6*	75.3*	54.5*
O=C1c2cccc3cccc(c23)C(=O)N1/N=C/c1ccc(O)cc1O	-8.6	-8.1	-2.9	14.3	-1.6	-20.8	nt	nt	nt	nt	nt
Cc1cc(-c2csc(NC(=O)c3ccc(C#N)cc3)n2)c(C)n1Cc1ccccc1	5.7	12.9	2.9	16.8	-1.2	22.0	nt	nt	nt	nt	nt
CC(=O)c1sc(NC(=O)c2ccc3c(c2)OCO3)nc1C	69.8*	81.8*	nt	-35.4	34.5	79.9*	62.7*	76.6*	94.7*	87.9*	76.8*
O=C1/C(=C\c2cccs2)Sc2ccc3ccccc3c21	87.8*	97.6*	12.0	10.3	37.3	91.9*	9.3	50.3*	79.6*	78.4*	1.5
Cc1ccc(C(O)c2ncc(-c3cccc4ccccc34)[nH]2)cc1F (centres undefined)	nt	nt	nt	-223.6	-9.9	nt	nt	nt	nt	nt	nt
COc1cc(/C=N/Nc2ccc(C(=O)O)cc2)ccc1O	95.6*	98.1*	17.6	-223.9	1.1	98.7*	97.5*	97.9*	102.6*	94.4*	96.7*
